This passage reports composite z-score and z-score results from PubChem BioAssay.

Calls of active or inactive are those of the source. Unless noted, how the calls were made is not given here.

Experiment [1] in a line: anti-His antibody binders, primary screen, artefact control for SMM control protein annotation, biochemical, small-molecule microarray, 635 nm fluorescence (AID 1128).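 Further: score merges feature fluorescence with signal-to-noise for each printed compound spot.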 The note with it: anti-His Alexa647 antibody binding, higher = more signal.
Experiment [2] concerns Human papillomavirus type 1a E7 protein (residues 1-88). Put plainly: HPV1a E7 small-molecule binders, primary screen, biochemical, small-molecule microarray, residues 1-88, 635 nm (AID 1129). The note with it: small-molecule microarray binding, fluorescence 635 nm; higher = more signal.
Experiment [3] concerns the target Focal adhesion kinase 1 (Homo sapiens) (UniProt Q05397). Put plainly: small-molecule microarray binders of FAK, primary screen, biochemical, 635/667 nm fluorescence, BSA, DTT (AID 1130).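 Further: composite of spot emission at 667 nm and signal to noise over triplicate slides.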 The conditions noted are these: PTK2 binding, 635 nm fluorescence, higher = more signal.
Experiment [4] has as its system Fibrinogen (Alexa647-labelled). The experiment can be described thus: fibrinogen binders on compound microarrays, profiling panel, artefact control for SMM control-protein annotation, biochemical, small-molecule microarray, 635/667 nm fluorescence (AID 1131).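 Further: z-score merges 667 nm fluorescence with per-spot signal-to-noise over triplicate slides.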 The conditions noted are these: fibrinogen-A647 binding fluorescence, higher = more signal.
For experiment [5], the target named is Follistatin (Homo sapiens) (UniProt P19883). Put plainly: follistatin binders on small-molecule microarrays, primary screen, biochemical, small-molecule microarray, 635/667 nm fluorescence (AID 1132). The note with it: FST binding, 635 nm fluorescence, higher = more signal.
The target of experiment [6] is Fibroblast growth factor 2 (Homo sapiens) (UniProt P09038). The experiment can be described thus: FGF2 binders on small-molecule microarrays, primary screen, biochemical, small-molecule microarray, 635/667 nm fluorescence (AID 1133). The conditions noted are these: small-molecule microarray binding, FGF2, fluorescence 635/667; higher = more signal.
A short description of experiment [7]: mitochondrial membrane potential change in A549 cells, profiling panel, cell-based, JC-1 fluorescence, basal, 24 h, 100 nL (AID 1138).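 Further: A549 lung adenocarcinoma cells under basal conditions with no added stimulus; test concentration not given here.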 The conditions noted are these: higher = more signal.
Experiment [8] relates to Lefty1. Put plainly: Lefty1 binders on small-molecule microarrays, primary screen, biochemical, small-molecule microarray, 635/667 nm fluorescence (AID 1139). The note with it: small-molecule microarray binding, fluorescence 635/667; higher = more signal.
Experiment [9] deals with wheat germ agglutinin (Triticum aestivum), Alexa647-labelled. Put plainly: wheat germ agglutinin binders on compound microarrays, profiling panel, artefact control for SMM control-protein annotation, biochemical, small-molecule microarray, 635/667 nm fluorescence (AID 1140).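 Further: score merges 667 nm feature emission with signal to noise over triplicate slides.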 The note with it: WGA-A647 binding, 635 nm fluorescence, higher = more signal.
In experiment [10] the target is Luciferin 4-monooxygenase (Photinus pyralis) (UniProt P08659). Put plainly: firefly luciferase enzyme inhibitors, primary screen, biochemical, luminescence, purified enzyme, 2006 set (AID 1141).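 Further: cell-free assay with purified firefly luciferase at 100 ng per well in PBS; test concentration not given here.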 The note with it: SteadyGlo luminescence, 30 min, higher = more signal, called active from +8 up or from −8 down.
Experiment [11] has as its system Wnt5a (protein binding on small-molecule microarray). Put plainly: Wnt5a binders on small-molecule microarray, primary screen, biophysical, 635/667 nm fluorescence (AID 1142).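 Further: fluorescence read at 667 nm with signal to noise per printed feature.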 The note with it: 635 nm fluorescence, higher = more signal.
Experiment [12] in a line: cell viability in Huh7 cells, primary screen, cytotoxicity control for HCV replication inhibitor project, CellTiter-Glo luminescence, basal, 48 h (AID 1143).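 Further: Huh7 hepatoma cells carrying a hepatitis C replication reporter with no stimulus; test concentration not given here.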 The note with it: Huh7 HCV replicon, higher = more signal, called active from +8 up or from −8 down. (ATP-based viability assays read luminescence as a measure of living cells.)
A short description of experiment [13]: P. aeruginosa biofilm formation inhibitors, primary screen, PAO1 strain, BacTiter-Glo luminescence, LB-PBS (AID 1144). The conditions noted are these: 12 h, higher = more signal.
Experiment [14] in a line: CREB reporter modulators without forskolin, primary screen, cell-based, PC12, CRE-LacZ reporter, unstimulated (AID 1145). The note with it: no forskolin, luminescence, 4.5 h, higher = more signal, called active from +8 up or from −8 down.
The nature of experiment [15]: CREB reporter modulators under forskolin, primary screen, cell-based, PC12, CRE-LacZ reporter, forskolin-stimulated (AID 1146).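 Further: PC12 cells with 6xCRE LacZ reporter stimulated by forskolin 10 µM; beta-galactosidase reporter signal reflecting CREB driven transcription.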 The conditions noted are these: luminescence, 4.5 h, higher = more signal, called active from +8 up or from −8 down.
In experiment [16] the target is Streptavidin (Streptomyces avidinii) (UniProt P22629). The experiment can be described thus: streptavidin binders on small-molecule microarray, primary screen, artefact control for SMM compound annotation, biophysical, 635/667 nm fluorescence (AID 1147).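 Further: signal reflects streptavidin binding to arrayed compounds as a control protein.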 The conditions noted are these: streptavidin binding, higher = more signal.
The nature of experiment [17]: small-molecule binders of probe aInhba, primary screen, biochemical, small-molecule microarray, 635/667 nm fluorescence (AID 1148).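 Further: score merges 667nm spot fluorescence with signal-to-noise for antibody binding to printed compounds.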 The note with it: higher = more signal.
In experiment [18] the target is Torsin-1A (Homo sapiens) (UniProt O14656). Put plainly: torsin A binders from cell lysate, primary screen, small-molecule microarray, wild-type, 635/667 nm (AID 1149). The conditions noted are these: COS7 hTOR1A-WT lysate, 635 nm fluorescence, higher = more signal.
Experiment [19] shares this target. Put plainly: small-molecule binders of mutant TOR1A in lysate, primary screen, cell lysate, small-molecule microarray, COS7 lysate, 635/667 nm fluorescence (AID 1150).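 Further: score pools 667 nm emission and signal to noise measuring lysate protein binding.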 The conditions noted are these: COS7 hTOR1A mutant lysate, 635 nm fluorescence, higher = more signal.
Experiment [20] relates to Sonic hedgehog protein (Shh). Put plainly: small-molecule binders of Shh protein, primary screen, biochemical, small-molecule microarray, 635/667 nm fluorescence (AID 1151).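 Further: Shh protein binding to compounds spotted on small-molecule microarray slides; score combines spot fluorescence intensity with signal-to-noise across triplicate slides.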 The note with it: small-molecule microarray binding, 635 nm fluorescence; higher = more signal.

Follistatin (Homo sapiens), sequence (P19883 whole entry, looked up): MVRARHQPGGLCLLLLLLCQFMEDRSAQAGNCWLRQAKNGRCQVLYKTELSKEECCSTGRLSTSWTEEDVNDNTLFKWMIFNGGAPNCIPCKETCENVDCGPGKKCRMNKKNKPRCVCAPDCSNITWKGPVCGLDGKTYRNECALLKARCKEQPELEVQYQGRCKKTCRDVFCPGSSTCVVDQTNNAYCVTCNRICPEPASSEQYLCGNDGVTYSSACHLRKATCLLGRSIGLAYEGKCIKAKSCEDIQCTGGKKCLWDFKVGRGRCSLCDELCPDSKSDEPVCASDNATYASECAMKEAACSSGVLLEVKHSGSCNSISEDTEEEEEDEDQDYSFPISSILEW
Luciferin 4-monooxygenase (Photinus pyralis), sequence (P08659 whole entry, looked up): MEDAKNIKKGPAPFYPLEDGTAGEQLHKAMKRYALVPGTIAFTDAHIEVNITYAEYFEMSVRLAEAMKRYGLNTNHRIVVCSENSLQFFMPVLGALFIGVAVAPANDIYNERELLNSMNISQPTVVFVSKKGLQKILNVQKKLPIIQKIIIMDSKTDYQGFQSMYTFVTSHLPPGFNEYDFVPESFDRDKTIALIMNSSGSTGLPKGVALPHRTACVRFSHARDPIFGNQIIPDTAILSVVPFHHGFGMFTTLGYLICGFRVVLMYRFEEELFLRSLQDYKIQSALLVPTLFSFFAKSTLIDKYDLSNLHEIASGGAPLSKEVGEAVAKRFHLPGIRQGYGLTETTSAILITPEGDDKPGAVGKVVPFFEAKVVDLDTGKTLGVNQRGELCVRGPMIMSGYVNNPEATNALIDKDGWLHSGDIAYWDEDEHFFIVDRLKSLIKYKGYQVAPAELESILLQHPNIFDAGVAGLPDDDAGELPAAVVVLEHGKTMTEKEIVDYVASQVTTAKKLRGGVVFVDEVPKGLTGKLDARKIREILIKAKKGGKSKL
Torsin-1A (Homo sapiens), sequence (O14656 whole entry, looked up): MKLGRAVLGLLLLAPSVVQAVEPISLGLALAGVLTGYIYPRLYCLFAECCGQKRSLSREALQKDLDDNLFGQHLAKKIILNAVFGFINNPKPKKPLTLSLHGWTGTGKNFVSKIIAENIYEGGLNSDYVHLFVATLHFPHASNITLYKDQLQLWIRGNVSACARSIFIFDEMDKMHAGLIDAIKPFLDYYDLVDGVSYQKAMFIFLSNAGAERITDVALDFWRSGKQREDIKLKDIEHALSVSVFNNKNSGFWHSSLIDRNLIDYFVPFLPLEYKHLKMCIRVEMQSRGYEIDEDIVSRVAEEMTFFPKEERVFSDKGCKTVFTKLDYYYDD
Fibroblast growth factor 2 (Homo sapiens), sequence (P09038 whole entry, looked up): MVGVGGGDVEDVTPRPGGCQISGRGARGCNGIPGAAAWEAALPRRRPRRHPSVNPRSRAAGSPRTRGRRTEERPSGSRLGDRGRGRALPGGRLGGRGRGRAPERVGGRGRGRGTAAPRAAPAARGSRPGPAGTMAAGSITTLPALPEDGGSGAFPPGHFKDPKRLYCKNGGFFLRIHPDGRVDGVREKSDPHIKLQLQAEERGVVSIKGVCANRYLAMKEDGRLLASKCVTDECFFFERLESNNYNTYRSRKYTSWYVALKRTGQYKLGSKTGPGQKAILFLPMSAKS
Streptavidin (Streptomyces avidinii), sequence (P22629 whole entry, looked up): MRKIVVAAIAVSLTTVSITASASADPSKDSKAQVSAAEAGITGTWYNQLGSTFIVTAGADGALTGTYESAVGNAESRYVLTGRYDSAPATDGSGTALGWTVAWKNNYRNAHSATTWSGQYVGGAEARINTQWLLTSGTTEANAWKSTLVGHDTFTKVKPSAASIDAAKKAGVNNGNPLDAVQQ
Focal adhesion kinase 1 (Homo sapiens), sequence (Q05397 whole entry, looked up): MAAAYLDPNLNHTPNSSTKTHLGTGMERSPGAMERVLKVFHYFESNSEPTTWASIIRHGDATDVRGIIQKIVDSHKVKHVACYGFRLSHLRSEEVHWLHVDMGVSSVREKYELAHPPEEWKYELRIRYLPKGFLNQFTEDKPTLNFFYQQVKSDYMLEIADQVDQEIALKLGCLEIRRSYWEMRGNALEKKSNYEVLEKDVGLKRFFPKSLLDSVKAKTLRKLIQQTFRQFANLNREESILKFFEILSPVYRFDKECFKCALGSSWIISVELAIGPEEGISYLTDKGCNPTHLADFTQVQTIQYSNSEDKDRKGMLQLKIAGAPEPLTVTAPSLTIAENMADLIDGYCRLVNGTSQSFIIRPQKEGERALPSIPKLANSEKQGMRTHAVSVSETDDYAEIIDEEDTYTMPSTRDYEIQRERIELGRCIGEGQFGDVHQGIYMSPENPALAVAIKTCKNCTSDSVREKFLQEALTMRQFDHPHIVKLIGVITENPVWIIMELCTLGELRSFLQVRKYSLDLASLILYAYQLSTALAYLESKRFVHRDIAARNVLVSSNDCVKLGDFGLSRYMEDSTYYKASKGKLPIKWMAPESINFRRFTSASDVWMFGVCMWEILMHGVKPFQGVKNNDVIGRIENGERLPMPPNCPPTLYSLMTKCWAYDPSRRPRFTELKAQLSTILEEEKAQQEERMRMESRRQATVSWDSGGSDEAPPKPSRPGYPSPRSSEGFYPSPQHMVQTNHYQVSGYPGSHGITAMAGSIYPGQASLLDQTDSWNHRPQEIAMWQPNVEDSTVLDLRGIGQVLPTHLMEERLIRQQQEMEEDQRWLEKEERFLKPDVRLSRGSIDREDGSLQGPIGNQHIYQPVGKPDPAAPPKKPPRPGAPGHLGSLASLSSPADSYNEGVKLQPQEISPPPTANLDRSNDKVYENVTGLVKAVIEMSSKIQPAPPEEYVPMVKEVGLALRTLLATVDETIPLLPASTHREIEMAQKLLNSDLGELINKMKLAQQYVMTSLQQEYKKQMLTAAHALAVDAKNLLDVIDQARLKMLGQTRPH

As to `C=CCN1C(=O)[C@@]2(O[C@@H](CCO)[C@H]([Si](C)(C)c3ccc(OC)cc3)[C@H]2C)c2cc(NC(=O)[C@H](C)O)ccc21`, the composite z-score in experiment [1] came to 2.01; in [2] it was 1.19; in experiment [3], 1.38; in experiment [4], 0.114; in experiment [5], 0.346; in [6], 0.0211. In addition, the composite z-score was 0.582 in experiment [8]; 0.98 in experiment [9]; 0.442 in [11]; 0.0832 in experiment [16]; -0.0695 in experiment [17]; 0.923 in experiment [18]. In addition, the composite z-score in experiment [19] was found to be 1.01; in experiment [20] it was 1.46. Moreover, the z-score is 2.74 in [7]; -0.676 (inactive) in [10]; -5.04 (inactive) in experiment [12]; -0.856 (inactive) in experiment [13]; 17.4 (active) in experiment [14]; -0.213 (inactive) in experiment [15].
As to `COc1cc(C(O)C2C=CC3C(=O)NC(=O)C3N2Nc2ccc(Cl)cc2Cl)cc(OC)c1OC` (stereo not given), the composite z-score is 1.32 in [1]; 1.24 in experiment [2]; 0.105 in experiment [3]; 0.866 in experiment [4]; 1.14 in [5]; -0.0812 in experiment [6]. For the same compound, the composite z-score in experiment [8] was 0.286; in [9], 0.871; in experiment [11], 0.273; in [16], 1.59; in experiment [17], 0.115; in [18], -0.69. Also, the composite z-score in [19] is 0.81; in experiment [20], 0.245. Moreover, the z-score in experiment [7] is 0.275; in experiment [10] it was -0.0332 (inactive); in experiment [12], 0.127 (inactive); in experiment [13] it was -0.591 (inactive); in experiment [14], 0.622 (inactive); in [15], 0.472 (inactive).
As for `COCCOC(=O)N1C(=O)[C@@]2(c3cc(C#CCC(C(=O)OC)C(=O)OC)ccc31)[C@H](C(=O)N1CCCCCCC1)[C@H]1C(=O)O[C@H](c3ccccc3)[C@H](c3ccccc3)N1[C@@H]2c1ccc(O)cc1`, the composite z-score in [1] came out at 2.63; in [2], 1.16; in [3] it was 0.598; in [4], 0.59; in experiment [5], 1.07; in [6], 1.5. The composite z-score in [8] turned out to be 0.972; in experiment [9], 1.13; in experiment [11], 0.735; in experiment [16] it was 1.22; in experiment [17], 1.22; in experiment [18], 1.41. For the same compound, the values for the composite z-score in experiment [19] and in [20] were 1.41 and 1.62, respectively. The z-score in [7] is -0.909; in [10] it was 0.414 (inactive); in experiment [12] it was -4.08 (inactive); in experiment [13], -0.754 (inactive); in [14], -0.882 (inactive); in experiment [15] it was -0.807 (inactive).
For the compound `Cc1ccccc1C(O)C1C=CC2C(=O)N(Cc3ccccc3)C(=O)C2N1n1cnnc1` (stereo not given), the composite z-score in experiment [1] is 1.54; in experiment [2] it was 1.05; in experiment [3], -0.0602; in [4], 1.02; in experiment [5], 1.07; in experiment [6] it was 0.188. Also, the composite z-score in [8] is 0.694; in experiment [9] it was 0.429; in [11], 0.166; in experiment [16] it was 0.0691; in experiment [17] it was -0.0986; in [18], 0.374. For the same compound, the composite z-score came to 0.755 in [19] and 0.59 in [20]. The z-score in experiment [7] was -0.478; in experiment [10], 1.39 (inactive); in experiment [12] it was -0.293 (inactive); in [13], -1.45 (inactive); in [14], -0.667 (inactive); in experiment [15], 0.688 (inactive).
Regarding `CC(C)=CCCC(C)=CC(O)C1C=CC2C(=O)N(c3ccccc3)C(=O)C2N1Nc1ccc([N+](=O)[O-])cc1` (stereo not given), the composite z-score in [1] was 0.987; in experiment [2], 1.22; in experiment [3] it was 0.954; in [4], 1.02; in experiment [5] it was 1.03; in experiment [6], -0.151. The composite z-score in [8] amounted to 0.253; in experiment [9], 0.969; in [11], 0.0504; in [16] it was 2.06; in [17], 0.077; in experiment [18], 0.383. For the same compound, the composite z-score in experiment [19] was determined as 1.12; in experiment [20] it was 0.821. Moreover, the z-score in [7] was -0.78; in [10] it was 0.453 (inactive); in [12], -1.72 (inactive); in experiment [13], -0.322 (inactive); in experiment [14], 0.323 (inactive); in experiment [15], -0.0578 (inactive).
